# Assay outcomes from PubChem.
# A selection: hits, their analogues and other compounds. The true share with any hit is near 3.7%.
# tim23-1 inh – inhibits growth of tim23-1 mutant yeast | S. cerevisiae tim23-1 growth, BacTiter-Glo luminescence, 24 h | inhibition, % at 20 µM | 1.3% of 330,000 active | AID 463212;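 active = growth inhibition of the mutant yeast at or above 50%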;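 also: temperature-sensitive mutant grown at 25 °C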
# V-ATPase pHluor – alters yeast V-ATPase proton transport; S. cerevisiae, pHLuorin cytosolic pH fluorescence; 0.37% of 350,000 active; AID 504577; response, % at 10 µM; in the data active = response mostly above about 7.3%, no sharp cut-off; inactive = mostly below about 5.4%; also: actives read high
# tim10-1 inh – growth inhibitors of tim10-1 mutant yeast; S. cerevisiae tim10-1 ts strain growth, BacTiter-Glo, 24 h; inhibition, % at 20 µM; 2.2% of 330,000 active; AID 463190;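 active = inhibition of at least 40%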;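 also: mutant grown at 25 °C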
# TIM10 inh – TIM10 yeast growth inhibition. S. cerevisiae TIM10 strain growth, BacTiter-Glo luminescence, 24 h. inhibition, % at 10 µM. 1.4% of 330,000 active. AID 463195;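 active = inhibition of 40% or more at the single tested concentration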;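 also: wild-type TIM10 isogenic control strain grown at permissive 25 °C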
# PfHsp90 yeast 2 – inhibits growth of yeast expressing Plasmodium falciparum Hsp90; S. cerevisiae expressing PfHsp90, BacTiter-Glo ATP, 48 h; yeast lacking PDR1 and PDR3 efflux regulators; inhibition, % at 9.4 µM; 0.32% of 310,000 active;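 active = every replicate shows inhibition above about 80%, whatever the replicate mean, limit read from the data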
# tim23-1 conf – tim23-1 yeast growth inhibition, confirmed | shares compounds with tim23-1 inh | S. cerevisiae tim23-1 growth, BacTiter-Glo luminescence, 24 h | inhibition, % at 20 µM | 83% of 4,400 active;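 active = inhibition above about 39% in either of two replicate wells at 20 µM, limit read from the data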;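 also: temperature-sensitive tim23-1 mutant grown at 25 °C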
# Numbers stand for hits; - = inactive; . = no result given.
SMILES,tim23-1 inh,V-ATPase pHluor,tim10-1 inh,TIM10 inh,PfHsp90 yeast 2,tim23-1 conf
C/C=C/c1ccc(OCCOc2cc(C=O)ccc2OC)c(OC)c1,57.5,-,-,-,-,67.0
Cn1c(N/N=C/c2c[nH]c3ccccc23)nc2ccccc21,-,-,-,-,-,.
O=C1[C@H]2CCC=C[C@H]2[C@H](c2cccc(Br)c2)N1Cc1ccccc1,58,-,-,-,-,53
Cc1ccc(C)c(N2CCN(CCCNC(=O)Cn3c(=O)c4cccn4c4cccnc43)CC2)c1,-,-,-,-,-,.
O=C(NNC(=S)NCc1ccccc1)c1ccc2c(c1)OCO2,-,-,-,-,-,.
O=C(Cn1[nH]c(=O)c2ccccc2c1=O)N1CCN(S(=O)(=O)c2ccc(Cl)cc2)CC1,-,-,-,-,-,.
CC(COc1ccc(C(C)C)cc1)NC(=O)c1ccc(Br)o1 (stereo not given),-,-,-,-,.,.
COc1ccc(NC(=S)NCCSc2ccc(Cl)cc2)c(OC)c1,50,-,-,-,-,42
CN(C)/C=C1/C=C(c2ccccc2)OC1=O,56.0,-,-,-,-,40.8
N#Cc1cc(-c2ccccc2)nc(NN)n1,-,-,-,-,-,.
Fc1cccc(-c2cc3nc(-c4ccccc4)cc(N4CCC5(CC4)OCCO5)n3n2)c1,-,-,-,-,-,.
O=C(N(Cc1ccccc1)c1ccccn1)C12CC3CC(CC(C3)C1)C2,-,-,-,-,.,.
Cc1cc(C)c(C(CC(=O)c2cccs2)C(C#N)C#N)c(C)c1 (stereo not given),52,-,-,-,-,-
CC12CN3CC(C)(CN(C1)C3c1ccc(Br)cc1O)C2 (stereo not given),51,-,-,-,-,45
O=C(Nc1ccccc1-c1ccccc1)NC1CC2CCCC(C1)N2Cc1ccc(F)cc1 (stereo not given),56,-,-,-,-,-
Cn1c(=O)c(C(=O)Nc2ccccn2)c(O)c2ccccc21,57.4,-,-,-,.,58.5
CCOCCOC(=O)c1cccc2c1-c1ccccc1C2=O,-,-,-,-,-,.
CN(C)S(=O)(=O)c1cccc(NC(=S)N/N=C/c2cc(Br)ccc2O)c1,58.4,-,-,-,-,47.9
Cc1ccc(C(=O)NC(=S)Nc2ccc(CN3CCOCC3)cc2)cc1,52.4,-,-,-,-,-
Brc1ccc2oc(-c3ccn[nH]3)cc2c1,65,-,-,-,.,48
Cc1ccc(C(=O)CCC(=O)Nc2ccc(C)cn2)cc1,-,-,-,-,-,.
Cc1nc(-c2ccc(NC(=O)C3CC3)cc2)cs1,54.1,-,-,-,-,40.0
Cc1ccccc1C(=O)Nc1ccc2nc3n(c(=O)c2c1)CCCC3,-,-,-,-,-,.
CC(CC(=O)c1cccs1)CC(=O)c1cccs1,-,-,-,-,-,.
COc1ccc(OC)c(-c2csc(NC(=O)Cc3ccc(F)cc3)n2)c1,54.5,-,-,-,-,43.0
SMILES,tim23-1 inh,V-ATPase pHluor,tim10-1 inh,TIM10 inh,PfHsp90 yeast 2,tim23-1 conf
COc1ccc([C@H]2CC(=O)C=C(c3cccc(Cl)c3)C2)cc1,51.3,-,-,-,-,46.0
CC1CCCCC1NC(=O)CCCn1c(=S)[nH]c2ccccc2c1=O (stereo not given),-,-,-,-,.,.
COc1cc(C2CC(c3cccs3)=NN2C(=O)CCl)ccc1OC(F)F (stereo not given),56.0,-,-,-,-,43.8
O=[N+]([O-])c1ccc(O)c2ncccc12,62.2,-,-,-,109.2,-
CSc1cccc(NC(=O)c2c(Cl)cnn2C)c1,-,-,-,-,-,.
N#CC1=C(N)c2ccccc2CC12CCCCC2,51,-,-,-,-,41
COc1cc(OC)cc(N2C(=O)CSCC2=O)c1,-,-,-,-,-,.
C(=N\Nc1nc2ccccc2s1)/c1cccs1,59,-,-,-,-,-
C=C1CCN([C@H](C(=O)O)C(C)C)S(=O)(=O)c2ccccc21,-,-,-,-,.,.
O=C(Oc1c(CN2CCOCC2)cc(Cl)c2cccnc12)c1ccccc1F,-,-,-,-,-,.
CCN(CCCNC(=O)CCc1nc(-c2ccc(C)cc2)no1)c1cccc(C)c1,52,-,-,-,-,43
O=C(NC1CCCC1)c1c(O)nc2sccn2c1=O,55.6,-,-,-,.,-
O=[N+]([O-])c1cccc(-c2cnc3ccccc3n2)c1,-,-,-,-,-,.
O=C(/C=C/Nc1ccc(F)cc1F)c1cccs1,-,-,-,-,-,.
CC1=CC(C)(C)Nc2ccc(OC(=O)c3ccco3)cc21,-,-,-,-,-,.
CCC(C)n1c(=O)c(C(=O)Nc2ccccc2S(N)(=O)=O)c(O)c2ccccc21 (stereo not given),54,-,-,-,-,-
Cc1ccc(S(=O)(=O)c2c(C)nn(C(C)(C)C)c2OC(=O)c2cccs2)cc1,51,-,-,-,-,-
O=C(Nc1cccc(OC(=O)c2ccc(Br)o2)c1)c1ccccc1,64,-,-,-,-,57
Cc1ccc(-c2cc(-c3ccccc3)nc(N(C)N)n2)cc1,56.0,-,-,-,-,53.2
Nc1cc(-c2ccccc2)nn1Cc1ccc(Cl)cc1,50,-,-,-,-,-
O=C(NC(=S)Nc1ccc(Br)cc1)C1CCC1,57,-,-,-,-,-
CC1CCCCN1C(=O)c1cc(-c2ccc3c(c2)OCO3)on1 (stereo not given),92.0,-,-,-,-,-
COc1cccc(Nc2ncc(C#N)c(N)n2)c1,-,-,-,-,-,.
O=C(NC(=S)NCc1ccc(Cl)cc1)c1ccco1,51,-,-,-,-,45
COc1cc(NS(=O)(=O)c2ccc(NC(=O)Cc3ccccc3)cc2)nc(OC)n1,-,-,-,-,-,.
SMILES,tim23-1 inh,V-ATPase pHluor,tim10-1 inh,TIM10 inh,PfHsp90 yeast 2,tim23-1 conf
CC(C)n1cc(NC(=O)c2cc(-c3ccccc3)on2)cn1,55.0,-,-,-,-,53.5
O=C1C2C(c3ccccc3)CC=CC2[C@H](c2ccoc2)N1Cc1ccccc1 (stereo not given in full),-,-,-,-,-,.
O=C(Nc1ccccc1[N+](=O)[O-])c1cccc(N2C(=O)CCC2=O)c1,-,-,-,-,-,.
Cc1cccc(C(=O)N(c2ccccn2)C(C)c2ccco2)c1 (stereo not given),-,-,-,-,-,.
O=C(NC12CC3CC(CC(C3)C1)C2)c1cc([N+](=O)[O-])ccc1N1CCOCC1,-,-,-,-,-,.
Cc1cccc(NS(=O)(=O)c2ccc(C)c(C(=O)NNC(=O)c3csc(N4CCOCC4)n3)c2)c1,.,-,.,.,.,.
